# Test results published in PubChem BioAssay (EPA / NIEHS).
# Calls of active or inactive are those of the source. The calls were made as follows: active = hit-call score of the fitted dose curve at least 0.9, where 1 is the maximum; inactive = score below 0.9.
# Read-out: Forkhead box O1 (FOXO1), FOXO1 (gene 2308)
# Test: LTEA_HepaRG_FOXO1: Life Technologies and Expression Analysis (LTEA) Assay for Forkhead box O1 (FOXO1) using HepaRG (AID 2283456)
# Settings: mRNA level, 48 h; actives raise or lower the signal
# Procedure: LTEA_HepaRG is a cell based, multiplexed-readout assay that uses HepaRG, a human liver cell line, with measurements taken at 48 hours after chemical dosing on a 96-well plate.LTEA_HepaRG_FOXO1 is one of 102 assay component(s) measured in the LTEA HepaRG cell culture assay. It is a marker of Cell proliferation, survival, death.Data from the assay component LTEA_HepaRG_FOXO1 was analyzed into 1 endpoint. This assay endpoint, LTEA_HepaRG_FOXO1, was analyzed with bidirectional fitting relative to DMSO as the negative control and baseline of activity. Using a type of inducible reporter, measures of mRNA induction for gain or loss-of-signal activity can be used to understand regulation of transcription factor activity. To generalize the intended target to other relatable targets, this assay endpoint is annotated to the dna binding intended target family, where the subfamily is forkhead box protein.
# A total of 1060 chemcials from the ToxCast library were tested in eight-point concentration-response experiments. Cell culture and cytotoxicity assays were conducted at Thermo Fisher Scientific's Custom Services facility (Madison, WI). A single lot of human HepaRG cells (Thermo Fisher Scientific, Frederick, MD) was used for the cell culture experiments. 96-well format collagen type I coated plates of human HepaRG cells were prepared using established methods. Briefly, cryopreserved HepaRG cells were thawed, plated at a density of approximately 100,000 cells/well in HepaRG Thaw, Plate, and General Purpose media (HPRG770, Thermo Fisher Scientific), and incubated for 48 hours. 0.5% DMSO was selected as vehicle control to balance the requisite need of DMSO in HepaRG cultures to maintain differentiation (for example, baseline metabolism, proportions of hepatocytes vs. cholangiocytes), while enabling further hepatic receptor pathway activation (for example, PXR and CAR) in response to chemical exposure. 48 hours after plating, the culture medium was replaced with HepaRG Serum-Free Incudtion Media. Cells were exposed to each test chemical in duplicate and maintained in CO2 incubators for another 48 hours. Chemical plates were thawed to room temperature and 200x concentrations of treatment groups were prepared. 8-point conentration-reponse curves were made with the highest exposure at 100 uM, followed by half-log dilutions, all in 0.5% DMSO. Each test plate contained variouse controls, induction positive controls (1mM phenobarbital), cytotoxicity positive controls ([…] aflatoxin B1), vehicle controls (0.5% DMSO), and total lysis controls (0.5% DMSO). Cell morphology images were taken using an Essen IncuCyte FLR automated microscope, with six 96-well plates imaged in about 24 minutes. Images were captured and exported and JPEG files. Spent culture media was transfered to black-well plates for the LDH assay, and remaining media was sorted at -80 C for later use. Cells were treated with RLT buffer and frozen until shipped for gene expression analysis. Total RNA was isolated from the cell suspension in 75 uL of Buffer RLT (Qiagen, Germantown, MD 20874) by Quintiles/Expression Analysis (Durham, NC) using a custom isolation procedure. Total RNA from each plate well was transferred to a preamplification plate. Fluidigm's 96.96 Dynamic ArrayTM (Fluidigm, Amsterdam, the Netherlands) technology was used for gene expression analyses by quantitative reverse transcription polymerase chain reaction (qRT-PCR, performed by Quintiles/Expression Analysis, Durham, NC)89. Standard TaqManTM Assays (Applied Biosystems/ThermoFisher Scientific, Foster City, CA) were used to assess the expression of 93 genes selected based on their selectivity and sensitivity to important hepatic receptors known to be modulated by environmental chemicals; importance in human hepatocyte functionality; and hepatotoxicity. […]
SMILES,outcome,AC50
Clc1cc(Cl)c(Cl)cc1Cl,inactive,–
CC(=O)OCCOCCOCCOC(C)=O,inactive,–
O=c1c(O)c(-c2ccc(O)c(O)c2)oc2cc(O)cc(O)c12,inactive,–
O=C(O)Cc1ccccc1Nc1c(Cl)cccc1Cl,inactive,–
Nc1ccc(S(=O)(=O)c2ccc(N)cc2)cc1,inactive,–
COc1ccc(S(=O)(=O)N2C(=O)[C@@](c3ccccc3OC)(N3C[C@H](O)C[C@H]3C(=O)N(C)C)c3cc(Cl)ccc32)c(OC)c1,–,35.9 µM (active)
Cc1cccc(C)c1O,inactive,–
Cc1cccc([N+](=O)[O-])c1C,inactive,–
CC(=O)OC/C=C(\C)CCC=C(C)C,inactive,–
Cc1ccc(Cl)cc1,inactive,–
NS(=O)(=O)c1cc2c(cc1Cl)NCNS2(=O)=O,inactive,–
CCCCc1ccc2c(n1)[C@@H](c1ccc(OC)cc1C[C@H](C)C(=O)O)[C@H](C(=O)O)[C@H]2c1ccc2c(c1)OCO2,inactive,–
CN1CCN(Cc2cc(-c3ccc4[nH]c(=O)oc4c3)co2)[C@@H](c2ccc(F)cc2)C1,–,82.2 µM (active)
CC(=O)C(C)=CC1C(C)=CCCC1(C)C (stereo not given),inactive,–
CCCCCCC(=O)OCC,inactive,–
CN1CCCC1=O,inactive,–
CCCCN(CCCC)CCCC,inactive,–
Cc1nc(C)nc(N2C[C@@H](C)N(c3ccnc([C@@H](C)O)n3)[C@@H](C)C2)n1,inactive,–
CN[C@H]1CC[C@@H](c2ccc(Cl)c(Cl)c2)c2ccc(S(N)(=O)=O)cc21,inactive,–
CCCc1cc(=O)[nH]c(=S)[nH]1,inactive,–

SMILES,outcome,AC50
CCCCCCCCCCC,inactive,–
Cc1ccc(C)c(O)c1C,inactive,–
Cc1ccc(C)c(C)c1,inactive,–
COc1ccc(C)cc1N,inactive,–
CCCCCCCCCCCCCCCCCC(=O)O,inactive,–
c1cc(-c2ccncc2)ccn1,inactive,–
O=c1[nH]cc(F)c(=O)[nH]1,inactive,–
O=[N+]([O-])C(CO)(CO)CO,inactive,–
Cc1cc(=O)[nH]c(=S)[nH]1,inactive,–
NCC1(Cc2noc(=O)[nH]2)CCCCC1,inactive,–
FC(F)(F)C(F)(F)C(F)(F)C(F)(F)C(F)(F)C(F)(F)CCI,inactive,–
Cc1ccc(N(C)C)cc1,inactive,–
CC(=O)Oc1ccccc1C(=O)O,inactive,–
C[Si]1(C)O[Si](C)(C)O[Si](C)(C)O[Si](C)(C)O1,inactive,–
Cc1nc(-c2ccc3c(c2)CCN(CCC2CCC(NC(=O)/C=C/c4ccc(F)cc4)CC2)CC3)no1 (stereo not given),inactive,–
COCCOCCOC,–,2.22 µM (active)
CC1(C)CC(N=C=O)CC(C)(CN=C=O)C1 (stereo not given),inactive,–
CC=Cc1ccc(O)c(OC)c1,inactive,–
Cc1c(C(=O)O)c(O)cc2c1C(=O)c1c(O)c([C@@H]3O[C@H](CO)[C@@H](O)[C@H](O)[C@H]3O)c(O)c(O)c1C2=O,inactive,–
CC(C)c1ccc(C(=O)N=C(N)N)cc1S(C)(=O)=O,–,0.498 µM (active)
